Assay [1] is described as follows: ATG_CRE_CIS: Attagene CIS-FACTORIAL HepG2 Assay for human cAMP Responsive Element (CRE) binding protein 3 (AID 2282926). Conditions: HepG2 CRE cis-reporter, Attagene multiplexed mRNA; actives raise or lower the signal. A digest of the protocol: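 Induced reporter mRNA from a CRE cis element, measured in HepG2 among many multiplexed units at 24 h. Detection used RT-PCR plus capillary electrophoresis of fluorescent fragments; DMSO served as negative control.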

Assay [2] has as its target CCAAT/enhancer-binding protein beta (Homo sapiens) (UniProt P17676). Kind of assay: ATG_C_EBP_CIS: Attagene CIS-FACTORIAL HepG2 Assay for human CCAAT/Enhancer Binding Protein (C/EBP) beta (AID 2282927). Conditions: HepG2 Attagene cis-factorial transcription factor reporter; actives raise or lower the signal. A digest of the protocol:
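Following a 24 h incubation with test chemical, transfected HepG2 cells yielded RNA whose reporter transcripts were quantified by RT-PCR and fluorescent capillary electrophoresis, with DMSO serving as baseline for bidirectional fitting.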

Assay [3] is described as follows: ATG_CMV_CIS: Attagene CIS-FACTORIAL HepG2 Assay for human CMV (Internal Marker) (AID 2282928).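 Note: endpoint acts as a background internal control marker rather than a target.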 To be noted: HepG2 CMV promoter reporter, transcription factor profiling; actives raise or lower the signal. Summed up: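 Fluorescence intensity of RT-PCR-derived reporter fragments, resolved by capillary electrophoresis, gives the signal. HepG2 liver cells bearing transfected cis-element reporters were treated 24 h; activity in either direction was fit relative to DMSO-treated controls.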

Assay [4] can be described thus: ATG_DR4_LXR_CIS: Attagene CIS-FACTORIAL HepG2 Assay for human Liver X Receptor (LXR), DR4 submotif (AID 2282929). Conditions: HepG2 Attagene DR4 cis-reporter, mRNA transcription; actives raise or lower the signal. Summed up: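 HepG2 cells were transiently transfected with multiple cis-regulated reporter units and dosed for 24 hours. The DR4 reporter mRNA was quantified by RT-PCR, 6-FAM labelling and capillary electrophoresis. Bidirectional fits used DMSO as baseline.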

Assay [5] concerns the target Aryl hydrocarbon receptor (Homo sapiens) (UniProt P35869). Kind of assay: ATG_Ahr_CIS: Attagene CIS-FACTORIAL HepG2 Assay for human Aryl Hydrocarbon Receptor (Ahr) (AID 2282930). Conditions: HepG2 AhR cis-factorial reporter transcription; actives raise or lower the signal. Summed up: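 Values derive from bidirectional fitting against DMSO negative control. Underlying signal: cis-element reporter mRNA in transiently transfected HepG2, harvested 24 h post-dose and measured by RT-PCR plus capillary electrophoresis.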

Assay [6] in a line: ATG_AP_1_CIS: Attagene CIS-FACTORIAL HepG2 Assay for human Activator Protein 1 (AP-1) (AID 2282931). To be noted: HepG2 Attagene cis-factorial AP-1 reporter mRNA; actives raise or lower the signal. Summed up:
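HepG2 cells transiently transfected with cis-element-driven reporter transcription units, dosed for 24 hours. Reporter mRNA measured by RT-PCR, 6-FAM labelling, HpaI digestion and capillary electrophoresis. Bidirectional fitting against DMSO baseline.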

Assay [7] is described as follows: ATG_AP_2_CIS: Attagene CIS-FACTORIAL HepG2 Assay for human Activator Protein 2 (AP-2) (AID 2282932). Conditions: HepG2 AP-2 cis-reporter, Attagene transcription factor profiling; actives raise or lower the signal. A digest of the protocol:
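Assay in transfected HepG2 with promoter-regulated reporters, 24 h incubation after dosing. Signal is reporter mRNA fluorescence (RT-PCR, capillary electrophoresis), analysed for both increases and decreases relative to DMSO controls.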

Assay [8] is described as follows: ATG_BRE_CIS: Attagene CIS-FACTORIAL HepG2 Assay for human Bone Morphogenetic Protein (BMP) Response Element (BRE) (AID 2282933). To be noted: HepG2 BMP response element reporter, Attagene transcription factor profiling; actives raise or lower the signal. A digest of the protocol: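 Multiplexed cis-reporter assay, HepG2, 24 h exposure. mRNA from reporter units quantified via RT-PCR/CE; DMSO baseline; bidirectional curve fit.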

Assay [9] deals with Retinoic acid receptor alpha (Homo sapiens) (UniProt P10276). As to the kind of experiment: ATG_DR5_RAR_CIS: Attagene CIS-FACTORIAL HepG2 Assay for human Retinoic Acid Receptor Alpha (RARE), DR5 submotif (AID 2282934).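 For AC50: reporter responds to endogenous RAR alpha beta and gamma in HepG2 not RARA alone.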 To be noted: HepG2 Attagene cis-factorial RARE DR5 reporter, mRNA; actives raise or lower the signal. A digest of the protocol: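 Endpoint fitted in both directions relative to DMSO as negative control. It reflects DR5 cis-element reporter mRNA induction in transiently transfected HepG2 cells, measured 24 h after dosing through RT-PCR and fluorescent capillary electrophoresis.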
Chain of Retinoic acid receptor alpha (Homo sapiens) (P10276 whole entry, looked up): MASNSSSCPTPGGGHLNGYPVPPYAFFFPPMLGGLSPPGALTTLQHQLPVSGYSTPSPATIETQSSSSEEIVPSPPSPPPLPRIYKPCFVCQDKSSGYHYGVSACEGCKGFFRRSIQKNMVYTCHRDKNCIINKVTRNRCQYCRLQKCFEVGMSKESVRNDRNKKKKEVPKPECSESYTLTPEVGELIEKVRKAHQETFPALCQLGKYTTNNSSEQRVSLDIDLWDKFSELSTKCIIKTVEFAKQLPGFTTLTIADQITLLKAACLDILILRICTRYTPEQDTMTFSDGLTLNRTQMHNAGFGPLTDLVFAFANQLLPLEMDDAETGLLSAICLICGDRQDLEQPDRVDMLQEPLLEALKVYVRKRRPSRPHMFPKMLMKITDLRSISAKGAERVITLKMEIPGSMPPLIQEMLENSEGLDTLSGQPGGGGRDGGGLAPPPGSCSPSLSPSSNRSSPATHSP

Assay [10] addresses Transcription factor E2F1 (Homo sapiens) (UniProt Q01094). Kind of assay: ATG_E2F_CIS: Attagene CIS-FACTORIAL HepG2 Assay for human E2F Transcription Factor 1 (AID 2282935). Conditions: HepG2 Attagene cis-reporter, E2F reporter RNA transcripts; actives raise or lower the signal. A digest of the protocol:
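In this cis-factorial format, endogenous factor activity drives transfected reporters in HepG2; transcripts collected at 24 h are quantified by fluorescence after RT-PCR and capillary separation.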

A short description of assay [11]: ATG_E_Box_CIS: Attagene CIS-FACTORIAL HepG2 Assay for human Enhancer Box (E-box) (AID 2282936). Conditions: HepG2 E-box cis-reporter transcription, actives raise or lower the signal. A digest of the protocol: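 Measured 24 h post-dosing in HepG2 cells transfected with multiple cis-regulated reporter units, signal being reporter mRNA induction detected by fluorescent RT-PCR with capillary electrophoresis; gain or loss fitted against DMSO.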

The nature of assay [12]: ATG_M_61_CIS: Attagene CIS-FACTORIAL HepG2 Assay for M61 Transcription Factor (Internal Marker) (AID 2282937). To be noted: HepG2 Attagene CIS-FACTORIAL M61 internal marker reporter; actives raise or lower the signal. Summed up: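 HepG2 cells transiently transfected with multiplexed cis-promoter reporter units reporting endogenous transcription factor activity, measured 24 h after dosing. Reporter mRNA quantified by RT-PCR and capillary electrophoresis; bidirectional fit against DMSO baseline.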

Assay [13] can be described thus: ATG_EGR_CIS: Attagene CIS-FACTORIAL HepG2 Assay for human Early Growth Response 1 (EGR1) (AID 2282938). Conditions: HepG2 Attagene CIS-FACTORIAL EGR reporter mRNA; actives raise or lower the signal. Summed up: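 HepG2 cells transiently transfected with cis-element-driven multiplexed reporter units, dosed for 24 h. EGR1-element reporter mRNA quantified by RT-PCR, 6-FAM labelling, HpaI digestion and capillary electrophoresis; bidirectional fit versus DMSO.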

The nature of assay [14]: ATG_M_19_CIS: Attagene CIS-FACTORIAL HepG2 Assay for M19 Transcription Factor (Internal Marker) (AID 2282939). Conditions: HepG2 Attagene CIS-FACTORIAL M19 internal marker reporter; actives raise or lower the signal. Summed up: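 Signals come from fluorescence of labelled reporter-specific PCR fragments resolved by capillary electrophoresis, following 24 h treatment of HepG2 cells transfected with cis-promoter reporter units; activity was fitted in both directions relative to DMSO.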

The nature of assay [15]: ATG_ERE_CIS: Attagene CIS-FACTORIAL HepG2 Assay for Estrogen Response Element (ERE) (AID 2282940). Conditions: HepG2 ERE cis-reporter, Attagene RNA transcript; actives raise or lower the signal. Summed up:
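Fluorescence of capillary-separated, FAM-labelled reporter cDNA fragments indicates reporter mRNA levels in HepG2 cells exposed to chemicals for 24 h. Transient transfection with cis-regulated units; data fitted in both directions against DMSO.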

A short description of assay [16]: ATG_Ets_CIS: Attagene CIS-FACTORIAL HepG2 Assay for human Erythroblast Transformation Specific (ETS) (AID 2282941). Conditions: HepG2 ETS cis-reporter transcription, actives raise or lower the signal. Summed up: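 Multiplexed reporter transcript profiling: HepG2, 24 h treatment, total RNA to cDNA, PCR, 6-FAM labelling, HpaI cut, capillary electrophoresis. Gain- or loss-of-signal fitted against DMSO.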

Assay [17] concerns the target Hepatocyte nuclear factor 3-beta (Homo sapiens) (UniProt Q9Y261). Kind of assay: ATG_FoxA2_CIS: Attagene CIS-FACTORIAL HepG2 Assay for human Forkhead box A2 (FOXA2) (AID 2282942). To be noted: HepG2 cis-reporter transcription factor activity, 24 h; actives raise or lower the signal. Summed up: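 HepG2 transiently transfected with a multiplexed cis-promoter reporter library read endogenous FOXA2 activity. After 24 h compound exposure, reporter mRNA was quantified by RT-PCR, HpaI digestion and capillary electrophoresis. Bidirectional fit against DMSO.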

Assay [18] in a line: ATG_FoxO_CIS: Attagene CIS-FACTORIAL HepG2 Assay for human Forkhead box O (FoxO) (AID 2282943). Conditions: HepG2 Attagene cis-reporter, FoxO element, mRNA; actives raise or lower the signal. A digest of the protocol:
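Values reflect reporter mRNA induction or loss in HepG2 cells 24 h post-dosing, fitted bidirectionally with DMSO as negative control and baseline. Detection used RT-PCR and fluorescence capillary electrophoresis.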

The nature of assay [19]: ATG_GATA_CIS: Attagene CIS-FACTORIAL HepG2 Assay for human GATA Binding Protein (AID 2282944). Conditions: HepG2 GATA cis-element reporter, Attagene multiplex mRNA; actives raise or lower the signal. Summed up:
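After transfecting HepG2 cells with multiple cis-regulated reporter units, chemicals are dosed for 24 h; isolated RNA undergoes RT-PCR and fluorescent labeling before capillary electrophoresis, with activity expressed against DMSO.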

Assay [20] is described as follows: ATG_GLI_CIS: Attagene CIS-FACTORIAL HepG2 Assay for human Zinc Finger Protein GLI1 (AID 2282945). Conditions: HepG2, Attagene cis-factorial reporter mRNA, GLI element; actives raise or lower the signal. A digest of the protocol: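 HepG2 cells transiently transfected with cis-promoter multiplexed reporter units report endogenous transcription factor activity. After 24 h chemical exposure, reporter mRNA was quantified by RT-PCR, 6-FAM labelling, HpaI digestion and capillary electrophoresis, with bidirectional fitting against DMSO.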

“And” between values parts separate entries of the source, which are not always exact repeats. Equal entries are not always repeated. Where a structure was tested more than once in an assay, its records may differ in their call. The source made the active and inactive calls. Rule for the calls: active = hit-call score of the fitted dose curve at least 0.9, where 1 is the maximum; inactive = score below 0.9.

Chain of CCAAT/enhancer-binding protein beta (Homo sapiens) (P17676 whole entry, looked up): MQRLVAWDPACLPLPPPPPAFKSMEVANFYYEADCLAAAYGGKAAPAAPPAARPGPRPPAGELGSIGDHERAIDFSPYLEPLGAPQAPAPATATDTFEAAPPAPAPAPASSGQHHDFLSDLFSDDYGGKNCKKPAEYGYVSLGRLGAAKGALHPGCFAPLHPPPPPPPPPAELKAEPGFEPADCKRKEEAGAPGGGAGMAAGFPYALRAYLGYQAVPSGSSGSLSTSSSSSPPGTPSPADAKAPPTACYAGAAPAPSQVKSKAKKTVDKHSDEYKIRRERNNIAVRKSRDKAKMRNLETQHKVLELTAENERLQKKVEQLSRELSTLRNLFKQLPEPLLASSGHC
Chain of Hepatocyte nuclear factor 3-beta (Homo sapiens) (Q9Y261 whole entry, looked up): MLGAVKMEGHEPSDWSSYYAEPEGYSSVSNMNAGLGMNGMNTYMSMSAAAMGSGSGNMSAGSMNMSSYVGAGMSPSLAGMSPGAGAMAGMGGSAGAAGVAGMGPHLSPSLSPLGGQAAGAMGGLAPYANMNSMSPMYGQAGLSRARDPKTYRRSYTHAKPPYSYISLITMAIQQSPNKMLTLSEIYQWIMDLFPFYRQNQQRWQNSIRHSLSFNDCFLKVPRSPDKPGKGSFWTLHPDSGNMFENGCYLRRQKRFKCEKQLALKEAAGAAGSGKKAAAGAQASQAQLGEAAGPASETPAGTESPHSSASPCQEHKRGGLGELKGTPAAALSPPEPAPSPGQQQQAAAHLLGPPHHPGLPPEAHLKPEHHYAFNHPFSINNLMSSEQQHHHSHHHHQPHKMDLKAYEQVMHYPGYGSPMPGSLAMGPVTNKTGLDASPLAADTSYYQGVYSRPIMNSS
Chain of Transcription factor E2F1 (Homo sapiens) (Q01094 whole entry, looked up): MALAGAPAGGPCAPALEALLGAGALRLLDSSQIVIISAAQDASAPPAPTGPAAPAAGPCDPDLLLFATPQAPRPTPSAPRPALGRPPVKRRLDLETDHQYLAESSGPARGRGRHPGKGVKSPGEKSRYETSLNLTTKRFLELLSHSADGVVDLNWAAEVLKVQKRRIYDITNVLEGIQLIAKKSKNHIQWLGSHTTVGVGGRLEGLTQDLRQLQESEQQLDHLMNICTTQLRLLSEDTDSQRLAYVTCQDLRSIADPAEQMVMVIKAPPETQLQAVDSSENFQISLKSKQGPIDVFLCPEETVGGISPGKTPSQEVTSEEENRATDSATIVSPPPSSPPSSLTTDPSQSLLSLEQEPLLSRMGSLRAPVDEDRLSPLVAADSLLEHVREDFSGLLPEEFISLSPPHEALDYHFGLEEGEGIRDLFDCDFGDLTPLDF
Chain of Aryl hydrocarbon receptor (Homo sapiens) (P35869 whole entry, looked up): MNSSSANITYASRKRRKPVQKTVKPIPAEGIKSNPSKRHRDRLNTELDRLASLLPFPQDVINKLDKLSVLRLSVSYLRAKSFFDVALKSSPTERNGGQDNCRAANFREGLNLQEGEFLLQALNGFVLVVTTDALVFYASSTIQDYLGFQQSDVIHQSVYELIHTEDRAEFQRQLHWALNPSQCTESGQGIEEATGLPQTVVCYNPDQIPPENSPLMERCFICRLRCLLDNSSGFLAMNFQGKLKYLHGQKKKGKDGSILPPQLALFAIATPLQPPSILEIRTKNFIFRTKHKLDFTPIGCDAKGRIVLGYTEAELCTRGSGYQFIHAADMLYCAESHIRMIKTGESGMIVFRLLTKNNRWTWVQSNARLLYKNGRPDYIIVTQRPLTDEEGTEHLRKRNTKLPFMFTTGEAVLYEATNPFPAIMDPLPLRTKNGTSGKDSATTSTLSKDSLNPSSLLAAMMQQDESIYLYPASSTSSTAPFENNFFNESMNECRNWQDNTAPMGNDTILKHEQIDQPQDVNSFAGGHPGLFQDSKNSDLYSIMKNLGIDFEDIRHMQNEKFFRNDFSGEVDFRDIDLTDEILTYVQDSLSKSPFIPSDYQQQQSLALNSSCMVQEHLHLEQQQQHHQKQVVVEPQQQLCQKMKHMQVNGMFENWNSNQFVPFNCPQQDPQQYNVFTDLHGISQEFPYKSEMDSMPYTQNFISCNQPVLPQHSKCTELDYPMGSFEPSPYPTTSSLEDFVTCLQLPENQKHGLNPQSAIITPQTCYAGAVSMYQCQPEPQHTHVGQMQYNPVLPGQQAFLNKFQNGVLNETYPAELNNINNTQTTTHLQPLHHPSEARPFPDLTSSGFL

For `c1ccc2ccccc2c1`, the compound was classed as inactive in assay [1], in [2], in assay [3], in assay [4], in [5] and in assay [6]. The result in assay [7], in assay [8], in [9], in [10], in assay [11] and in assay [12] was inactive. In addition, the compound was classed as inactive in assay [13], in assay [14], in [15], in [16], in [17] and in assay [18]. In addition, the compound was classed as inactive in assay [19] and in assay [20].

Consider `CCCCCCCCCCCO`, for which the compound was classed as inactive in assay [1], in assay [2], in [3], in assay [4], in assay [5] and in assay [6]. Moreover, the compound was classed as inactive in [7], in assay [8], in assay [9], in [10], in [11] and in assay [12]. Moreover, the compound was classed as inactive in assay [14], in assay [15], in assay [16], in assay [17], in assay [18] and in assay [19]. Also, the compound was classed as inactive in assay [20].

With `OCCO`, the result in [1], in assay [2], in [3], in assay [4], in [5] and in [6] was inactive. In addition, the result in assay [7], in assay [8], in assay [9], in assay [10], in [11] and in [12] was inactive. The call in [13], in assay [14], in assay [15], in assay [16], in [17] and in assay [18] was inactive. Also, the outcome in assay [19] and in [20] was inactive.

In general, AC50 refers to the concentration at which the activity in the assay is half-maximal. With `CCCCCCCC[Si](OCC)(OCC)OCC`, the AC50 was 54.5 µM (active) in assay [1]; 65.7 µM (active) in assay [2]; 62.9 µM (active) [middle of 4 runs] in assay [3]; 126 µM (active) [middle of 4 runs] in assay [4]; 70.2 µM (active) [middle of 4 runs] in assay [6]; 159 µM (active) in [8]. Further, the AC50 in assay [9] is 69.2 µM (active); in [11] it was 48.4 µM (active); in assay [16] it was 100 µM (active) and 75.6 µM (active); in assay [20], 162 µM (active). The compound was called inactive in assay [1], in assay [2], in assay [5], in [7], in assay [8] and in assay [9]. Further, the outcome in assay [11], in assay [12], in assay [14], in [16], in assay [17] and in [18] was inactive. The call in assay [19] and in assay [20] was inactive.

As to `Oc1ccccc1`, the outcome in assay [1], in assay [2], in assay [3], in assay [4], in assay [5] and in assay [6] was inactive. Besides, the result in assay [7], in [8], in [9], in [11], in assay [12] and in assay [13] was inactive. The result in assay [14], in [16], in assay [17], in assay [18], in [19] and in assay [20] was inactive.

The values above are taken from PubChem BioAssay (EPA / NIEHS).
